Data from article PMC4336329 (PLoS ONE, 2015).
The whole screen tested about 310,000 compounds, of which about 14,000 (4.5%) showed an effect of 50% or more. The effect is printed as a negative number. The sample holds strong results, similar compounds and a random draw of the others, so the mix is not that of the screen.

These compounds were tested against human ether-à-go-go-related gene (hERG) potassium channel (human, UniProt Q12809) (assay: primary screen, population patch clamp on CHO cells stably expressing hERG; higher = less effect of the substance).
Sequence of human ether-à-go-go-related gene (hERG) potassium channel (Q12809 whole entry, looked up): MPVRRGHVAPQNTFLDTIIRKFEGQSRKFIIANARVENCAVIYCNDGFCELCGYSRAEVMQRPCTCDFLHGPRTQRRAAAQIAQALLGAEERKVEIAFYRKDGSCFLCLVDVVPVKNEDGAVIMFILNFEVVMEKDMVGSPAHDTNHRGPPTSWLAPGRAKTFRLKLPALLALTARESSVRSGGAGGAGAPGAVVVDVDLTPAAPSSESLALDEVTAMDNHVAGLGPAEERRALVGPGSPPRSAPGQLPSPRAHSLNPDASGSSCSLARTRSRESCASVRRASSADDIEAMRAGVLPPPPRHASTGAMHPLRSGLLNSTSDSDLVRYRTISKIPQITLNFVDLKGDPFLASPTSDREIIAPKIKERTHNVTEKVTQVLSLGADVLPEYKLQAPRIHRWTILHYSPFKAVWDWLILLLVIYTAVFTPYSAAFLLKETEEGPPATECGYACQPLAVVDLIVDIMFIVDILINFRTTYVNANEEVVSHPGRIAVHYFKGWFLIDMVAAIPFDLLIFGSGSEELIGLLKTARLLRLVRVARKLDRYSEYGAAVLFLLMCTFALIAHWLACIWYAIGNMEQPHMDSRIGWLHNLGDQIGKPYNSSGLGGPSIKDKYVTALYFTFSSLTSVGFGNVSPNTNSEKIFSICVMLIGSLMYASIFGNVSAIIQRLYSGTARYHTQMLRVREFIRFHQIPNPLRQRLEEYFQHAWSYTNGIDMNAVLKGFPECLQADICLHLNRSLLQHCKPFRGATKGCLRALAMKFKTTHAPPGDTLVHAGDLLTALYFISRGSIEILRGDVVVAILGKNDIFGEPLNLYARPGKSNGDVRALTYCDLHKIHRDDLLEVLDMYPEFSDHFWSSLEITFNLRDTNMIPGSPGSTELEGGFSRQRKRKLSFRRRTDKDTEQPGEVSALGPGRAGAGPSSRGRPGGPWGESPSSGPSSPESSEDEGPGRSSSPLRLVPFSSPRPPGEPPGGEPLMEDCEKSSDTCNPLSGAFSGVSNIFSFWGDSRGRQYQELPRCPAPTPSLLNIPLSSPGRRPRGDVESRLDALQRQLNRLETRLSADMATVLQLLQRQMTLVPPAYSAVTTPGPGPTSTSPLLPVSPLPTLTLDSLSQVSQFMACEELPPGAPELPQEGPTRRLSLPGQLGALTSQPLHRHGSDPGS
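Note: peak tail current of the secondary pulse compared with the same well before compound.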

Q: Which “hERG current change (%, negative = inhibition) at 10uM” value does the source give for `Brc1ccc(CN2CCCCCC2)cc1` here?
A: The value was -30.3%.

Q: How did the “hERG current change (%, negative = inhibition) at 10uM” value turn out when `CC1CN(CCCOc2ccccc2-c2ccccc2)CC(C)O1.O=C(O)C(=O)O` (stereo not shown) was run?
A: The value was -47.2%.

Q: For `CCCN(CCC)c1nc(-c2ccccn2)nc2ccccc12`, which “hERG current change (%, negative = inhibition) at 10uM” value is on record?
A: Its value is -74.4%.

Q: How did the “hERG current change (%, negative = inhibition) at 10uM” value turn out when `COc1ccc(Cl)cc1NC(=O)COc1ccc(S(=O)(=O)N2CCOCC2)cc1C` was run?
A: Its value is 10.8%.

Q: `COCCCNC(=O)CNC(=O)c1nn(-c2ccc(OC)c(Cl)c2)c(=O)c2ccccc12` was tested. Which “hERG current change (%, negative = inhibition) at 10uM” value did it give?
A: The value was 8.9%.

Q: With `O=C(c1ccc(S(=O)(=O)NCc2ccco2)cc1)N1CCN(Cc2ccc3c(c2)OCO3)CC1` as the compound, how does the “hERG current change (%, negative = inhibition) at 10uM” value read?
A: The value was -32.5%.

Q: With `O=C(CN1CCOCC1)Nc1ccccc1` as the compound, how does the “hERG current change (%, negative = inhibition) at 10uM” value read?
A: The value was 13.8%.

Q: For `CN(CCc1ccccn1)Cc1ccc(Cl)c(Cl)c1`, which “hERG current change (%, negative = inhibition) at 10uM” value is on record?
A: Its value is -36.3%.

Q: `CCN(CC(=O)NCc1ccc(Cl)cc1)C(=O)CSc1ccc(Br)cc1` was tested. Which “hERG current change (%, negative = inhibition) at 10uM” value did it give?
A: Its value is -79.2%.

Q: With `CCOC(=O)c1c(NC(=O)C2COc3ccccc3O2)sc2c1CC(C)(C)NC2(C)C` (stereo not shown) as the compound, how does the “hERG current change (%, negative = inhibition) at 10uM” value read?
A: Its value is -12.1%.

Q: `Cc1ccc2c(c1)N(C(=O)CCC(=O)NCCCN1CCOCC1)CC(C)O2` (stereo not shown) was tested. Which “hERG current change (%, negative = inhibition) at 10uM” value did it give?
A: The value was -13.5%.

Q: `Cc1ccc2[nH]c(=O)c(CN(CC3CCCO3)C(=S)NCc3ccco3)cc2c1` (stereo not shown) was tested. Which “hERG current change (%, negative = inhibition) at 10uM” value did it give?
A: The value was -8.49%.

Q: For `O=C(NCCN1CCN(c2cccc(Cl)c2)CC1)Nc1ccccc1`, which “hERG current change (%, negative = inhibition) at 10uM” value is on record?
A: Its value is -35.1%.

Q: Which “hERG current change (%, negative = inhibition) at 10uM” value does the source give for `CN1/C(=C/C=C(C#N)C#N)C(C)(C)c2ccccc21` here?
A: Its value is 14.7%.

Q: `CC1=C(C)CC(C(=O)NCCc2ccccc2)C(C(=O)O)C1` (stereo not shown) was tested. Which “hERG current change (%, negative = inhibition) at 10uM” value did it give?
A: Its value is -10.8%.

Q: For `O=C(Cn1ncc2c3ccccc3n(Cc3ccc(F)cc3)c2c1=O)N1CCC2(CC1)OCCO2`, which “hERG current change (%, negative = inhibition) at 10uM” value is on record?
A: Its value is -67.2%.

Q: For `COC(=O)c1ccc(N2CCN(C)CC2)c(NC(=O)COc2ccccc2)c1`, which “hERG current change (%, negative = inhibition) at 10uM” value is on record?
A: The value was -43.9%.

Q: With `CCN(CC(=O)NCc1ccc(F)cc1)C(=O)c1ccc2c(c1)OCO2` as the compound, how does the “hERG current change (%, negative = inhibition) at 10uM” value read?
A: The value was -5.66%.

Q: `CCN1CCC(N2CCN(c3ccccc3OC)CC2)CC1` was tested. Which “hERG current change (%, negative = inhibition) at 10uM” value did it give?
A: Its value is 11.7%.

Q: `CN1C(=O)NC(c2ccccc2)(C(F)(F)F)S/C1=C(/C#N)c1nnc(N2CCOCC2)n1-c1ccccc1` (stereo not shown) was tested. Which “hERG current change (%, negative = inhibition) at 10uM” value did it give?
A: The value was -30.3%.

Q: For `Cn1c(=O)[nH]c(=O)c2c1nc(OC(=O)c1ccccc1)n2CC(O)COc1ccccc1` (stereo not shown), which “hERG current change (%, negative = inhibition) at 10uM” value is on record?
A: The value was 23.2%.

Q: For `CN(CC(=O)Nc1cccc(F)c1)C(=O)CCC1CCCCC1`, which “hERG current change (%, negative = inhibition) at 10uM” value is on record?
A: Its value is 17.7%.

Q: With `CCNc1nc(NCC)nc(N/N=C(\C)c2ccc(OC)cc2)n1` as the compound, how does the “hERG current change (%, negative = inhibition) at 10uM” value read?
A: Its value is -14.1%.

Q: `CC(=O)Nc1ccc(S(=O)(=O)N2CCN(c3nc(NC4CCCC4)c4ccccc4n3)CC2)cc1` was tested. Which “hERG current change (%, negative = inhibition) at 10uM” value did it give?
A: The value was -75.8%.

Q: `CCOC(=O)CCc1c(C)nc(SCCN2CCCC2)c(C#N)c1C` was tested. Which “hERG current change (%, negative = inhibition) at 10uM” value did it give?
A: Its value is -63.9%.

Q: `Cc1cc(=O)n2nc(N3CCCC(C(=O)N4CCN(C)CC4)C3)sc2n1` (stereo not shown) was tested. Which “hERG current change (%, negative = inhibition) at 10uM” value did it give?
A: The value was -7.39%.

Q: How did the “hERG current change (%, negative = inhibition) at 10uM” value turn out when `COc1cc2c(cc1OC)CN(c1nc(CN3CCCC3)nc3sc(C)c(C)c13)CC2` was run?
A: The value was -75.6%.

Q: For `CC(C)CC(NC(=O)CCC(=O)OCC(=O)[C@@]1(O)CCC2[C@@H]3CCC4=CC(=O)C=C[C@]4(C)C3[C@@H](O)C[C@@]21C)C(=O)O` (stereo partly shown), which “hERG current change (%, negative = inhibition) at 10uM” value is on record?
A: Its value is 0.23%.

Q: With `CCOC(=O)c1cc2nc(-c3ccccc3)cc(C)n2n1` as the compound, how does the “hERG current change (%, negative = inhibition) at 10uM” value read?
A: Its value is 5.61%.

Q: Which “hERG current change (%, negative = inhibition) at 10uM” value does the source give for `COC(=O)c1ccc(-n2c(C)cc(C(=O)COC(=O)CC3Sc4ccccc4NC3=O)c2C)cc1` (stereo not shown) here?
A: The value was 28.5%.

Q: For `O=C(C1CC(=O)N(c2ccc(Cl)cc2)C1)N1CCC(c2nc3ccccc3[nH]2)CC1` (stereo not shown), which “hERG current change (%, negative = inhibition) at 10uM” value is on record?
A: Its value is -71.6%.

Q: How did the “hERG current change (%, negative = inhibition) at 10uM” value turn out when `O=C(CN(CC1CCCO1)C(=O)CNS(=O)(=O)c1ccc(F)cc1)NCc1ccccc1` (stereo not shown) was run?
A: Its value is 7.27%.

Q: Which “hERG current change (%, negative = inhibition) at 10uM” value does the source give for `COc1cc(/C=N/NC(=O)CNC(=O)c2ccco2)ccc1O` here?
A: Its value is 7.95%.

Q: For `COc1ccc(NC(=O)C/C(C)=N/NC(=O)C(=O)NC2CCCCC2)c(OC)c1`, which “hERG current change (%, negative = inhibition) at 10uM” value is on record?
A: Its value is -8.46%.

Q: With `Cc1oc(-c2cccs2)nc1CN1CCC(CO)(CCOc2ccccc2)CC1` as the compound, how does the “hERG current change (%, negative = inhibition) at 10uM” value read?
A: Its value is -67%.

Q: How did the “hERG current change (%, negative = inhibition) at 10uM” value turn out when `Cc1ccc(NC(=O)c2cccc(N3C(=O)CCC3=O)c2)nc1` was run?
A: Its value is 3.86%.

Q: For `COC(=O)c1ccccc1NC(=S)NC(=O)COc1ccccc1Cl`, which “hERG current change (%, negative = inhibition) at 10uM” value is on record?
A: The value was -4.5%.

Q: How did the “hERG current change (%, negative = inhibition) at 10uM” value turn out when `O=C(NCc1ccccc1)C1CCCN(c2cnccn2)C1` (stereo not shown) was run?
A: The value was -28.9%.

Q: Which “hERG current change (%, negative = inhibition) at 10uM” value does the source give for `COC(=O)c1cccc(CSc2nnc(-c3ccco3)n2-c2ccccc2)c1` here?
A: The value was -33.9%.

Q: With `Cc1ccc(NC(=S)NCC2CCCO2)cc1C` (stereo not shown) as the compound, how does the “hERG current change (%, negative = inhibition) at 10uM” value read?
A: Its value is -1.97%.

Q: Which “hERG current change (%, negative = inhibition) at 10uM” value does the source give for `C=CCn1c(SCC(N)=O)nnc1-c1ccccc1O` here?
A: The value was 0.103%.

Q: For `CS(=O)(=O)c1nc(-c2ccccc2)cc(-c2ccccc2)c1C#N`, which “hERG current change (%, negative = inhibition) at 10uM” value is on record?
A: The value was 8.33%.

Q: `CC(=O)N1c2ccc(Cl)cc2C2OCCC2C1c1ccco1` (stereo not shown) was tested. Which “hERG current change (%, negative = inhibition) at 10uM” value did it give?
A: The value was 9.11%.

Q: Which “hERG current change (%, negative = inhibition) at 10uM” value does the source give for `O=C(NC1CCN(Cc2cccc([N+](=O)[O-])c2)CC1)c1ccccc1` here?
A: The value was -53.7%.

Q: For `Cl.O.O=C1C2CCCCN2C(=O)N1CCCCN1CCN(c2ccccc2Oc2ccccc2)CC1` (stereo not shown), which “hERG current change (%, negative = inhibition) at 10uM” value is on record?
A: Its value is -55.7%.

Q: With `Nc1c(C(=O)NCCN2CCOCC2)c2nc3ccccc3nc2n1-c1ccccc1` as the compound, how does the “hERG current change (%, negative = inhibition) at 10uM” value read?
A: Its value is -52%.

Q: `NC(=O)C1CCN(C(=O)C2CC(=O)N(c3ccc(F)cc3)C2)CC1` (stereo not shown) was tested. Which “hERG current change (%, negative = inhibition) at 10uM” value did it give?
A: Its value is 13.7%.

Q: Which “hERG current change (%, negative = inhibition) at 10uM” value does the source give for `CC(C)Oc1ccc(C(=O)N2CCN(C(=O)c3ccco3)CC2)cc1` here?
A: Its value is -29.6%.

Q: `Cc1ccc(CNC(=O)c2cc3c(-c4ccc(Cl)cc4)nn(C)c3s2)o1` was tested. Which “hERG current change (%, negative = inhibition) at 10uM” value did it give?
A: Its value is -8.27%.

Q: How did the “hERG current change (%, negative = inhibition) at 10uM” value turn out when `O=C(CCNC(=O)c1ccccc1Cl)Nc1cc(S(=O)(=O)N2CCOCC2)ccc1N1CCCC1` was run?
A: The value was -8.58%.

Q: How did the “hERG current change (%, negative = inhibition) at 10uM” value turn out when `CC(C)CN1CCC(=O)N([C@H](COc2ccccc2)Cc2ccccc2)CC1` was run?
A: The value was -71.7%.

Q: `CCCN(CCC)CCCNC(=O)CC(C(=O)N1CCc2ccccc21)n1ccnc1` (stereo not shown) was tested. Which “hERG current change (%, negative = inhibition) at 10uM” value did it give?
A: Its value is -0.225%.

Q: How did the “hERG current change (%, negative = inhibition) at 10uM” value turn out when `O=[N+]([O-])c1cc(S(=O)(=O)N2CCCC2)ccc1OCCOc1ccccc1` was run?
A: The value was -32.4%.

Q: How did the “hERG current change (%, negative = inhibition) at 10uM” value turn out when `COc1ccc(OCCCC(=O)NCCc2ccccc2)cc1` was run?
A: The value was -7.79%.

Q: Which “hERG current change (%, negative = inhibition) at 10uM” value does the source give for `Nc1c(Cl)ncnc1NCCc1ccc(O)cc1` here?
A: Its value is 9.93%.
